# Compound activity as filed in PubChem BioAssay.
# CYP2C19 inh: inhibitors of human CYP2C19 | CYP2C19 Supersomes, luciferin-H EGE luminescence, 30 min | inhibition, % at 5 µM | 96,000 tested, 21% active | AID 778;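 active = CYP2C19 inhibition above a set limit at 5 µM in the primary screen, cut at about 50% in these data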
# CYP2C9 activ: CYP2C9 (human) activation; recombinant CYP2C9, luciferin-H conversion, luminescence; hits give high values; factor 1 = untreated enzyme, 0 = blocked; activation factor at 5 µM; 96,000 tested, 1.4% active; AID 1024;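 active = activation factor of 2 or more for CYP2C9 at a 5 µM dose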
# Target sequence (P11712 whole entry, looked up): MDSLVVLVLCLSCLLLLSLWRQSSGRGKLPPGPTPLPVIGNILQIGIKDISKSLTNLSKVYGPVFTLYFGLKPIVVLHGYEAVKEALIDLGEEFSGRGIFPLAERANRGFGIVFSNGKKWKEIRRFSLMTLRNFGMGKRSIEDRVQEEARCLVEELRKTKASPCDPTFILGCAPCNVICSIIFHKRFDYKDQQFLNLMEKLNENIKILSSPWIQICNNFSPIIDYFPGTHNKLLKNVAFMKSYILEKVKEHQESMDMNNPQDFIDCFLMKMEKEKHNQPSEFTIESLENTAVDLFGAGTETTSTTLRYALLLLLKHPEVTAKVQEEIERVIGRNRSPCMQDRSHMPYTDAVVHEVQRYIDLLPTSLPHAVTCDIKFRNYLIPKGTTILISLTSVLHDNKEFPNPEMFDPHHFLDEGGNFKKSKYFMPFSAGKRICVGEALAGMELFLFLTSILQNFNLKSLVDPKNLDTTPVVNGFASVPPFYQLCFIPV
# CYP2C9 inhib: human CYP2C9 inhibition; inhibition, % at 5 µM; CYP2C9 Supersomes, luciferin-H conversion, luminescence; 96,000 tested, 20% active;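 active = blocking of liver enzyme CYP2C9 beyond about 50% at 5 µM, limit read from the data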
# PostGolgi ctrl: growth of the yeast control strain, post-Golgi counter-screen | efflux-deficient yeast background strain, growth absorbance A615, 16 h | inhibition, % at 10 µM | 98,000 tested, 5% active
# PostGolgi yeast: growth inhibition of a yeast mutant, post-Golgi transport screen. post-Golgi transport phenotypic cell assay. 98,000 tested, 0.9% active. inhibition, % at 10 µM;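 also: yeast cells grown in 1536-well plates; yeast grown about 18 h at 30C before absorbance read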
# CYP2C19 activ: activators of human cytochrome P450 2C19. P33261. recombinant CYP2C19, luciferin-H EGE luminescence; hits give high values; 0 = fully inhibited enzyme, 1 = untreated enzyme. activation factor at 5 µM. 96,000 tested, under 10 active. AID 1025;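 active = activation factor of at least 2 at 5 µM in the primary screen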
# Hits are given with their value; . = inactive; / = not tested or not shown. Sampled rows, rich in hits. Any-hit rate of the full collection: about 32%. Rule as the data show it, unless noted: active = inhibition above about 30%; inactive = the rest.
SMILES,CYP2C19 inh,CYP2C9 activ,CYP2C9 inhib,PostGolgi ctrl,PostGolgi yeast,CYP2C19 activ
CC(=O)Nc1cccc(NC(=O)c2oc3ccccc3c2C)c1,53,.,.,.,.,.
CC(C)(C)c1ccc(CSc2nnc(-c3ccccn3)n2Cc2ccco2)cc1,73,.,93,.,.,.
O=C(O)c1cccc2c1C(=O)N(Cc1ccncc1)C2,.,.,.,35,.,.
CCOC(=O)Cc1c(C)c2ccc(N(CC)CC)cc2oc1=O,.,2.1,.,.,46,.
Cc1cccc(CS(=O)(=O)Cc2ccc(C(=O)NCc3ccco3)o2)c1,.,.,.,.,.,.
O=C(Nc1ccc2oc(-c3cccc(F)c3)nc2c1)c1ccccc1F,.,.,.,.,.,.
CC(C)C1N(S(=O)(=O)c2ccccc2)CCN1S(=O)(=O)c1ccccc1,100.0,.,99.5,.,.,.
O=C(Nc1nc(-c2cccs2)cs1)c1cccc(S(=O)(=O)N2CCCCC2)c1,51,.,84,.,.,.
Cc1ccc(C)c(N2CCN(C(=O)CCS(=O)(=O)c3cccc4nonc34)CC2)c1,62,.,73,.,.,.
N=C1SCC(=O)N1c1nc(-c2ccccc2)cs1,.,.,.,.,.,.
CCOc1cccc(/C(O)=C2/C(=O)C(=O)N(CCOC)C2c2ccco2)c1 (stereo not given),.,.,.,.,.,.
COC(=O)c1ccc(NC(=O)N2CCC(O)(c3cccnc3)CC2)cc1,.,.,.,.,.,.
Cc1cc(C)cc(COn2ccnc2)c1,69,.,.,.,.,.
CC(C(=O)NC1CCCC1)N(C(=O)c1snc(C(N)=O)c1N)c1ccc2c(c1)OCCO2 (stereo not given),.,.,50.1,.,.,.
COc1ccc(S(=O)(=O)N2CCC(C(=O)Nc3c(F)cccc3F)CC2)cc1,.,.,.,.,.,.
Cc1ccccc1-n1c(=O)cc(N2CCN(C(=O)c3ccco3)CC2)[nH]c1=O,/,/,/,.,.,/
CC1CCN(C(c2ccc(N(C)C)cc2)c2nnnn2Cc2ccccc2)CC1 (stereo not given),.,.,.,.,.,.
O=C(NCC(c1cccnc1)N1CCN(c2ccc(F)cc2)CC1)c1cccc(Cl)c1 (stereo not given),.,.,52,91,77,.
O=C(C1CCN(S(=O)(=O)c2cccc3nsnc23)CC1)N1CCn2c1nc1ccccc12,.,.,.,.,.,.
CCOc1ccc(NC(=O)c2cnc3scc(C)n3c2=O)cc1,.,2.8,.,/,/,.
Cc1ccccc1N(C(=O)c1cccs1)c1nc2ccccc2s1,.,.,88,35,.,.
O=C(c1ccccc1)N1CCN(CC2CC=CCC2)CC1 (stereo not given),57,.,78,.,.,.
COc1ccc(NC(=O)CN(C2CCCCC2)S(C)(=O)=O)cc1OC,50,.,.,.,.,.
CCN(CC)CCNC(=O)C12CC3CC(C)(CC(C)(C3)C1)C2,.,.,.,.,.,.
Cc1ccc(C)c(C(=O)NCc2ccncc2)c1,.,.,54,.,35,.
SMILES,CYP2C19 inh,CYP2C9 activ,CYP2C9 inhib,PostGolgi ctrl,PostGolgi yeast,CYP2C19 activ
Cc1ccc(CCNC(=O)C2CCCN(c3nc4ccccc4o3)C2)cc1 (stereo not given),60.9,.,50.4,.,.,.
CCn1c(N2CCN(C(=S)NC)CC2)nc2ccccc21,66,.,.,.,.,.
C=CCn1c(CCNC(=O)c2cccs2)nnc1SCC(=O)c1ccc(Br)cc1,51,.,72,.,.,.
CCOC(=O)Cn1c(=O)oc2cc(S(=O)(=O)NC(C)c3ccccc3)ccc21 (stereo not given),78,.,51,.,.,.
Cc1noc(C)c1COC(=O)c1cc(F)c(F)cc1Cl,77,.,55,.,.,.
O=C(NC1(C(F)(F)F)C(=O)Nc2c1c(=O)[nH]c(=O)n2-c1ccccc1)c1cccnc1 (stereo not given),.,.,.,.,.,.
COC(=O)c1ccc(C)c(NC(=O)CN(c2cc(OC)ccc2OC)S(C)(=O)=O)c1,55.5,.,.,.,.,.
CN(C)Cc1nc2c(c(=O)[nH]1)C1(CCCCC1)Cc1ccccc1-2,.,.,.,.,.,.
O=C(CSc1nnc(CNc2ccc(F)cc2)n1Cc1ccccc1)N1CCOCC1,.,.,.,.,.,.
CCn1nnnc1SCC(=O)NCc1cccs1,.,.,.,.,.,.
CNC(=S)N/N=C(\C)c1ccc(-n2ccnc2)cc1,99,.,100,.,.,.
CC1CCCN(C(=O)CCCn2c(=S)[nH]c3ccccc3c2=O)C1 (stereo not given),53,.,51,.,.,.
CC(Oc1ccccc1)C(=O)Nc1ccc(C(N)=O)cc1 (stereo not given),.,.,.,.,.,.
Cc1ccc(Cl)cc1Nc1nc(-c2sc(NC(=O)c3ccccc3)nc2C)cs1,52,.,77,.,.,.
O=C(Nc1nnc(-c2ccccc2)s1)c1cc(S(=O)(=O)N2CCOCC2)c(Cl)cc1Cl,.,.,.,.,.,.
Cc1ccc(S(=O)(=O)N2CCN(S(=O)(=O)c3ccc(C)cc3)C3OCCOC32)cc1 (stereo not given),.,.,.,.,.,.
COc1ccc(CSc2nc(CSC)cc(N3CCOCC3)n2)cc1,.,.,.,.,.,.
Fc1ccccc1N1CCN(C(c2ccncc2)c2nnnn2C2CCCC2)CC1 (stereo not given),86,.,64,.,.,.
O=S(=O)(NCc1ccco1)N1CCOCC1,.,.,.,.,.,.
O=C(OCC(=O)N1CCN(C(=O)c2ccco2)CC1)c1ccccc1C(=O)c1ccccc1,.,.,.,.,.,.
CC1=NN(c2ccccc2)C(=O)/C1=C/c1cc2cc(C)ccc2nc1N1CCCCC1,66.7,.,81.4,47.7,.,.
Cc1ccsc1C(=O)OCC(=O)N1CCOCC1,.,.,.,.,.,.
Nc1c(C(=O)NCCc2ccccc2)nnn1Cc1ccccc1,/,/,/,.,.,/
CC(=O)Oc1ccc(N2C(=O)C3C4C=CC(CO)(O4)C3C2=O)cc1 (stereo not given),.,.,.,.,.,.
Cc1ccc(S(=O)(=O)NCC(C)NS(=O)(=O)c2ccc(C)cc2)cc1 (stereo not given),.,.,.,.,.,.
COc1ccccc1NC(=O)CN1C(=O)NC(C)(C)C1=O,.,.,.,.,.,.
Cc1nnsc1NC(=O)OCCCl,.,.,.,.,.,.
CCN(CC)CCNC(=O)c1cn(C)c2ccc(S(=O)(=O)N(C)C3CCCCC3)cc2c1=O,.,.,.,.,.,.
CC(CCc1ccccc1)NC(=O)CN1CCN(Cc2ccc(Cl)cc2)C1=O (stereo not given),70.8,.,55.8,.,.,.
Cc1ccc(C2CC(c3ccc(Cl)cc3)=NNC2=O)cc1 (stereo not given),85,.,.,.,.,.
